Values joined by “and” are separate entries in the source; they are usually repeats but may differ in a detail not shown here. Equal values may be shown once. Results filed as inconclusive are left out. Active and inactive are the calls of the source. Unless noted, calls come from the whole dose curve; as a rule, active = well fitted curve in the direction sought with a large enough effect; inconclusive = small, poorly fitted or top-dose-only effect, or another doubt; inactive = no such curve, though single readings can be large; an effect the other way counts as inactive or inconclusive.
How the values were obtained:
[1] = Cell Viability - MRC5 (AID 434; calls by dose curve;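 note: potency is the fitted concentration of half-maximal effect; potency reflects cytotoxicity seen as loss of intracellular ATP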); details: MRC5 lung fibroblast viability, qHTS
How it was run: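 AC50 values come from Hill-equation fits of intracellular ATP loss, measured by CellTiter-Glo luminescence. Normal lung fibroblasts (MRC5) had 40 hr compound treatment at 37 C, normalized between DMSO and 100 uM tamoxifen.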

[2] = molecular target: Mitogen-activated protein kinase 10 (Mus musculus) (UniProt Q61831); assay: JNK3 AlphaScreen Assay (AID 530; active = well fitted curve in either direction with a large enough effect, not every such curve was filed as active;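 note: kinase came from lysate of stimulated human HepG2 cells; signal reports phosphorylation of biotinylated GST-cJun 1-79 at Ser73 with 10 µM ATP; % is set by controls: 0 for no effect and ±100 for the full control effect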); details: JNK3 lysate, c-Jun phosphorylation; series mostly up to 57.1 µM
How it was run: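 Kinase buffer: 20 mM Tris-HCl pH 7.6, 10 mM MgCl2, 1 mM DTT, 0.1 mM Na3VO4, 0.01% Tween-20; ATP 10 uM. Substrate biotin-GST-cJun(1-79), enzyme from activated HepG2 lysates. Detection by Ser73 phospho-antibody AlphaScreen.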

[3] = Cell Viability - Renal Proximal Tubule (AID 545); details: renal proximal tubule cells viability; series mostly up to 91.7 µM; note: nearly all actives have a fitted effect of over 40% in size
How it was run: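 Rat renal proximal tubule primary cells, 1000/well, exposed to compounds for 40 hr at 37 °C in complete medium; cellular ATP read by CellTiter-Glo luminescence. AC50 from concentration-response fitted with standard Hill equation.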

[4] = Cellular Toxicity (caspase-3) HepG2 (AID 654); details: HepG2 caspase-3 activation, luminescence, 0% = DMSO only, 100% = tamoxifen; series mostly up to 92.2 µM;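 note: cells exposed to compound for 16 hours before reading; 0% = DMSO alone and 100% = caspase signal from 100 µM tamoxifen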
How it was run: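 Luminescent Caspase-Glo 3/7 readout after 16 hr compound exposure of human hepatocellular carcinoma HepG2 cells at 37 °C; qHTS concentration-response, normalized DMSO = 0%, 100 uM tamoxifen = 100%; AC50 by standard Hill equation.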

[5] = Cellular Toxicity (caspase-3) SHSY5Y (AID 657); details: SH-SY5Y caspase-3 activation, DMSO zero, 10 µM staurosporine = 100%; series mostly up to 91.7 µM
How it was run: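 SH-SY5Y human neuroblastoma cells, 1500/well, exposed to compound for 16 hours at 37 °C in complete medium. Caspase-3/7 activity read by Caspase-Glo luminescence after 1 hr at room temperature, normalized to DMSO and 10 uM staurosporine; AC50 from Hill fit.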

[6] = Cellular Toxicity (caspase-3) H-4-II-E (AID 663); details: H-4-II-E rat hepatoma; Potency: caspase-3 activation; series mostly up to 92.2 µM;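 note: cells exposed to compound for 16 hr before readout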
How it was run: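 Caspase 3/7 activation measured by luminescent aminoluciferin substrate cleavage after 16 hr compound treatment of H-4-II-E cells in complete medium. Increase normalized between DMSO (basal) and 100 uM tamoxifen (100%); Hill-equation AC50 from concentration-response.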

[7] = Cellular Toxicity (caspase-3) N2a (AID 665); details: N2a cells, luminescence, normalized: DMSO 0%, 10 µM staurosporine 100%; series mostly up to 92.2 µM;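 note: compound exposure lasted 16 h at 37 °C before readout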
How it was run: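 Luminescent Caspase-Glo 3/7 readout in N2a mouse neuroblastoma cells after 16 h compound exposure at 37 °C. Signal scaled to DMSO (basal) and 10 uM staurosporine (100%). Concentration-response fitted with Hill equation for AC50.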

[8] = Cellular Toxicity (caspase-3) Renal Proximal Tubule (AID 667); details: renal proximal tubule cells; series mostly up to 91.7 µM;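 note: cells exposed to compound for 16 hours at 37 °C before detection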
How it was run: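 Freshly isolated primary rat kidney proximal tubule cells, 1000/well, treated 16 hr at 37 °C, then Caspase-Glo 3/7 luminescence after 1 hr. Normalized to DMSO and 10 uM staurosporine; AC50 from Hill fit.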

[9] = Cell Viability - LYMP2-001 (AID 921); details: LYMP2-001 lymphoblastoid cell viability; series mostly up to 92.2 µM;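 note: 0% = DMSO only and full inhibition = tetraoctylammonium bromide control wells; nearly all actives have a fitted effect of over 70% in size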
How it was run: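 Human lymphoblastoid LYMP2-001 cells, 2500 per well, in complete medium, treated 24 h at 37 C. Viability from cellular ATP by CellTiter-Glo luminescence; AC50 from Hill-equation fits of qHTS concentration-response.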

[10] = Cell Viability - LYMP1-003 - Assay at 24 hr (AID 963); details: LYMP1-003 lymphoblastoid cell viability; series mostly up to 92.2 µM;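 note: plate controls were DMSO only for no effect and tetraoctylammonium bromide positive control for full effect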
How it was run: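 CellTiter-Glo luminescence (intracellular ATP) read after 24 hr, 37 C compound exposure of 2500 LYMP1-003 human lymphoblastoid cells/well in complete medium; qHTS concentration series; AC50 via standard Hill equation.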

[11] = Cell Viability - LYMP1-003 - Assay at 40 hr (AID 964); details: LYMP1-003 lymphoblastoid viability; series mostly up to 92.2 µM; note: % is set by controls: 0 for no effect and ±100 for the full control effect; nearly all actives have a fitted effect of over 60% in size
How it was run: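 LYMP1-003 lymphoblastoid cells, 2500/well; 5 hr preincubation, 40 hr compound exposure, 37 C; CellTiter-Glo 30 min RT; luminescence; Hill-fit AC50. Positive control tetraoctylammonium bromide.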

[12] = Cell Viability - LYMP2-009 (AID 968); details: LYMP2-009 lymphoblastoid cell viability; series mostly up to 92.2 µM;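 note: 0% = DMSO alone and the full-kill end = tetraoctylammonium bromide at 92 µM; nearly all actives have a fitted effect of over 55% in size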
[13] = Cell Viability - LYMP2-021 (AID 974); details: LYMP2-021 lymphoblastoid cells viability; series mostly up to 92.2 µM;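 note: compound exposure lasts 24 hours at 37 °C; % is set by controls: 0 for no effect and ±100 for the full control effect; nearly all actives have a fitted effect of over 55% in size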
How it was run: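 ATP luminescence (CellTiter-Glo, 30 min RT) after 24 h compound exposure at 37 C; 2500 human lymphoblastoid cells/well, 5 h settle beforehand. Cytotoxicity = concentration-dependent ATP drop, AC50 by Hill fit.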

[14] = Cell Viability - LYMP2-006 (AID 978); details: LYMP2-006 lymphoblastoid cell viability, qHTS; series mostly up to 92.2 µM;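 note: cells exposed to compound for 24 hours; % is set by controls: 0 for no effect and ±100 for the full control effect; nearly all actives have a fitted effect of over 60% in size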
How it was run: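 Human lymphoblastoid cells (LYMP2-006), 2500/well in complete medium, were treated with compound for 24 hr at 37 C. Cellular ATP was read by CellTiter-Glo luminescence after 30 min, and AC50 values came from Hill-equation fits of concentration-response data.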

[15] = Cell Viability - LYMP2-008 (AID 980); details: LYMP2-008 lymphoblastoid cell viability, qHTS; series mostly up to 92.2 µM; note: % is set by controls: 0 for no effect and ±100 for the full control effect; nearly all actives have a fitted effect of over 60% in size
How it was run: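 Luminescent ATP read-out (CellTiter-Glo, 30 min RT) after 24 hr compound exposure at 37 C of human lymphoblastoid cells in complete medium. Decrease in ATP taken as cytotoxicity; AC50 derived by standard Hill fit of qHTS concentration-response data.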

[16] = Cell Viability - LYMP2-018 (AID 985); details: LYMP2-018 lymphoblastoid cells, viability (qHTS); series mostly up to 92.2 µM;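 note: plate controls were DMSO only for no effect and tetraoctylammonium bromide at 92 µM for full effect; nearly all actives have a fitted effect of over 50% in size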
How it was run: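 2500 cells/well; 5 hr 37 C; cmpd 24 hr 37 C, complete medium; CellTiter-Glo 30 min RT; luminescence. Tetraoctylammonium bromide positive control. AC50 via Hill fit.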

[17] = Cell Viability - LYMP1-002 - Assay at 24 hr (AID 993); details: LYMP1-002 lymphoblastoid cells viability; series mostly up to 92.2 µM; note: % is set by controls: 0 for no effect and ±100 for the full control effect
How it was run: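 CellTiter-Glo luminescence (intracellular ATP) after 24 h compound exposure, 37 C, in LYMP1-002 human lymphoblastoid cells; decreased ATP taken as cytotoxicity. AC50 from standard Hill fit of concentration-response curves.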

[18] = qHTS assay for environmental chemicals that activate the Aryl hydrocarbon Receptor (AhR) signaling pathway (AID 651777); details: 1A2-DRE human hepatoma cells, luciferase, 24 h; activation: active compounds read high; note: % of control where 0% means no effect; nearly all actives have a fitted effect of over 15% in size
How it was run: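 Concentration–response screening used 1,200 1A2-DRE cells per well, 24 hr compound exposure (37 C, 5% CO2), and One-Glo luminescence as the AhR-driven CYP1A2 reporter signal.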

[19] = qHTS assay for small molecule activators of the human pregnane X receptor (PXR) signaling pathway (AID 720659; call rule not given here; note: 0% is about no effect); details: DPX-2 HepG2 CYP3A4-luciferase, 24 h; series mostly up to 92.3 µM
[20] = MultiTox-Fluor Cytotoxicity Assay - LYMP1-003 - Dead Cells (AID 961); details: LYMP1-003 lymphoblastoid cells, dead-cell protease fluorescence; series mostly up to 92.2 µM; note: nearly all actives have a fitted effect of over 70% in size
How it was run: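 Dead-cell protease release, detected as bis-AAF-R110 fluorescence at 485/520 nm, was measured in LYMP1-003 cells after 16 h compound treatment at 37 C. AC50 values came from Hill-modeled qHTS curves normalized to DMSO (0%) and 15 uM tetraoctylammonium bromide (100%).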

CCCCC#N
inactive: Potency [1] > 92 µM | Potency [2] | outcome [3] | outcome [4] | outcome [5] | Potency [6] | outcome [7] | outcome [8] | Potency [9] | outcome [10] | Potency [11] | Potency [12] | Potency [13] | Potency [14] | Potency [15] | Potency [16] | Potency [17] | activation [18] 1.07% | outcome [19]

Nc1ncc([N+](=O)[O-])s1
inactive: Potency [1] > 92 µM | Potency [2] | outcome [3] | outcome [4] | outcome [5] | Potency [6] | outcome [7] | outcome [8] | Potency [20] | outcome [10] | Potency [11] | Potency [13] | Potency [15] | Potency [16] | activation [18] 1.78% | outcome [19]

CCOC(=O)CC(SP(=O)(OC)OC)C(=O)OCC (stereo not given)
inactive: Potency [1] > 92 µM | Potency [2] | outcome [3] | outcome [4] | outcome [5] | Potency [6] | outcome [7] | outcome [8] | Potency [9] | Potency [20] | outcome [10] | Potency [11] | Potency [12] | Potency [14] | Potency [15] | Potency [16] | Potency [17] | activation [18] 1.9% and 4.95% | outcome [19]

c1ccc(P(c2ccccc2)c2ccccc2)cc1
inactive: Potency [1] > 92 µM | outcome [3] | outcome [4] | outcome [5] | outcome [8] | Potency [9] | Potency [20] | outcome [10] | Potency [11] | Potency [12] | Potency [13] | Potency [14] | Potency [15] | Potency [16] | Potency [17] | activation [18] 0.491%

CC(C)[C@]12CC(=O)[C@H](C)[C@H]1C2
inactive: Potency [1] > 92 µM | Potency [2] | outcome [3] | outcome [4] | outcome [5] | Potency [6] | outcome [7] | outcome [8] | Potency [9] | Potency [20] | outcome [10] | Potency [11] | Potency [12] | Potency [14] | Potency [15] | Potency [16] | activation [18] -0.165% and 1.56% | outcome [19]

Cc1cccc(C)c1N
inactive: Potency [1] > 92 µM | Potency [2] | outcome [3] | outcome [4] | outcome [5] | Potency [6] | outcome [7] | outcome [10] | Potency [11] | Potency [12] | Potency [13] | Potency [14] | Potency [15] | Potency [16] | Potency [17] | activation [18] 1.32% | outcome [19]

O=[N+]([O-])c1cccc(O)c1
inactive: Potency [1] > 92 µM | Potency [2] | outcome [3] | outcome [4] | outcome [5] | Potency [6] | outcome [7] | outcome [8] | Potency [20] | outcome [10] | Potency [11] | Potency [12] | Potency [13] | Potency [14] | Potency [15] | Potency [16] | Potency [17] | activation [18] 1.58% | outcome [19]

Clc1cc(Cl)c(Cl)c(Cl)c1
inactive: Potency [1] > 92 µM | Potency [2] | outcome [3] | outcome [4] | outcome [5] | Potency [6] | outcome [7] | outcome [8] | Potency [9] | Potency [20] | outcome [10] | Potency [11] | Potency [12] | Potency [13] | Potency [14] | Potency [15] | Potency [16] | activation [18] 0.248% | outcome [19]

Oc1cc(Cl)ccc1Cl
inactive: Potency [1] > 92 µM | Potency [2] | outcome [3] | outcome [4] | outcome [5] | Potency [6] | outcome [7] | outcome [8] | Potency [9] | Potency [20] | outcome [10] | Potency [12] | Potency [13] | Potency [14] | Potency [15] | Potency [16] | Potency [17] | activation [18] -0.282% and -1.1% | outcome [19]

N#CCBr
inactive: Potency [1] > 92 µM | Potency [2] | outcome [3] | outcome [5] | Potency [6] | outcome [7] | outcome [8] | Potency [9] | Potency [20] | outcome [10] | Potency [11] | Potency [12] | Potency [13] | Potency [14] | Potency [15] | Potency [17] | activation [18] 13.7% | outcome [19]

O=C(Cl)OCc1ccccc1
inactive: Potency [1] > 92 µM | Potency [2] | outcome [3] | outcome [4] | outcome [5] | Potency [6] | Potency [9] | Potency [20] | Potency [13] | Potency [14] | Potency [16] | Potency [17] | activation [18] 0.249% | outcome [19]

ClCc1ccccc1
inactive: Potency [1] > 92 µM | Potency [2] | outcome [3] | outcome [4] | outcome [5] | Potency [6] | outcome [7] | outcome [8] | Potency [20] | outcome [10] | Potency [11] | Potency [12] | Potency [13] | Potency [14] | Potency [17] | outcome [19]

CC1CC(=O)O1 (stereo not given)
inactive: Potency [1] > 92 µM | Potency [2] | outcome [3] | outcome [4] | outcome [5] | Potency [6] | outcome [7] | outcome [8] | Potency [9] | Potency [20] | Potency [11] | Potency [12] | Potency [15] | Potency [16] | activation [18] 0.52% | outcome [19]

C=CC#N
inactive: Potency [1] > 92 µM | Potency [2] | outcome [5] | Potency [6] | outcome [7] | outcome [8] | Potency [9] | Potency [20] | outcome [10] | Potency [11] | Potency [13] | Potency [14] | Potency [15] | Potency [16] | Potency [17] | activation [18] 2.03% | outcome [19]

Nc1ccc(Oc2ccc(N)cc2)cc1
inactive: Potency [1] > 92 µM | Potency [2] | outcome [3] | outcome [4] | outcome [5] | Potency [6] | outcome [7] | outcome [8] | Potency [20] | outcome [10] | Potency [11] | Potency [13] | Potency [14] | Potency [15] | Potency [17] | activation [18] 2.36% and 5.82% | outcome [19]
